Results taken from the supplement of paper PMC7411054.
Counter-ions that a name gives are not always drawn.

How the values were obtained:
Settings in all cases: treatment time: 24 h
[1] = test system: HepG2-ACTB-RAB5A; assay: lowest phenotypically active concentration; higher = less potent
Summary of the method: (§1)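 Cells from fifteen gene-edited reporter lines (A549, HepG2 and WPMY1) were treated for 24 h at 0.3, 1, 3 or 9 µM and imaged live, four wells per condition. Features were normalised per well to solvent control wells. A condition deviated if ≥3 of 4 wells passed the 95th percentile of control Euclidean distances and was reproducible if its median replicate Pearson correlation beat the 95th percentile of non-replicates; phenotypic activity needed both.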

[2] = test system: HepG2-CANX-COX4; assay: as above
Summary of the method: as §1

[3] = test system: HepG2-TP53BP1-CLTA; assay: as above
Summary of the method: as §1

[4] = test system: HepG2-TUBA1B-RELA; assay: as above
Summary of the method: as §1

[5] = test system: WPMY1-ACTB-RAB5A; assay: as above
Summary of the method: as §1

[6] = test system: WPMY1-CANX-COX4; assay: as above
Summary of the method: as §1

[7] = test system: WPMY1-GM130-SQSTM1; assay: as above
Summary of the method: as §1

[8] = test system: WPMY1-TP53BP1-CLTA; assay: as above
Summary of the method: as §1

[9] = test system: WPMY1-TUBA1B-RELA; assay: as above
Summary of the method: as §1

[10] = test system: WPMY1-ACTB-RAB5A; assay: phenotypically active (imaging signature differs from DMSO and reproducible) at any of 0.3-9 uM (binary (1 = active, 0 = inactive)); higher = active
Summary of the method: as §1

Row | Compound | lowest phenotypically active concentration [1] [µM] | lowest phenotypically active concentration [2] [µM] | lowest phenotypically active concentration [3] [µM] | lowest phenotypically active concentration [4] [µM] | lowest phenotypically active concentration [5] [µM] | lowest phenotypically active concentration [6] [µM] | lowest phenotypically active concentration [7] [µM] | lowest phenotypically active concentration [8] [µM] | lowest phenotypically active concentration [9] [µM] | phenotypically active [10]
1 | Oc1ccc(-c2nc(-c3ccc(F)cc3)c(-c3ccncc3)[nH]2)cc1 | 3 | 1 | 1 | 3 | 9 | 9 | 3 | 9 | 3 | 1 (active)
2 | COc1ccc(N2C(=O)CSC2c2cccc(Br)c2)c(OC)c1 (stereo not given) | 9 | 3 | 9 | 9 | 3 | 3 | 3 | 3 | 3 | 1 (active)
3 | Fc1ccccc1CNCc1ccc(-c2ccnc3[nH]ccc23)cc1 [OXA 06 dihydrochloride] | 1 | 1 | 1 | 1 | 1 | ≤ 0.3 | 1 | 9 | 1 | 1 (active)
4 | Cc1ccc(C(=O)N(CCCN)[C@@H](c2nc3cc(Cl)ccc3c(=O)n2Cc2ccccc2)C(C)C)cc1 [Ispinesib] | ≤ 0.3 | ≤ 0.3 | ≤ 0.3 | ≤ 0.3 | ≤ 0.3 | 3 | ≤ 0.3 | ≤ 0.3 | ≤ 0.3 | 1 (active)
5 | CC[C@@H](N)CNc1ccnc(-c2cc(-c3cnn(C)c3)ccc2O)n1 | 1 | 1 | 1 | 1 | 3 | 1 | 1 | 1 | 1 | 1 (active)
6 | COc1cc(/C=C/c2ccc(OC)cc2OC)cc(OC)c1 | 3 | 3 | 3 | 3 | 1 | 1 | 1 | 1 | 1 | 1 (active)
7 | Cc1ncc(-c2ccnc(Nc3ccc(S(C)(=O)=O)cc3)n2)n1C(C)C | ≤ 0.3 | ≤ 0.3 | ≤ 0.3 | ≤ 0.3 | ≤ 0.3 | ≤ 0.3 | ≤ 0.3 | ≤ 0.3 | ≤ 0.3 | 1 (active)
8 | Nc1ccn([C@@H]2O[C@H](CO)[C@@H](O)[C@@H]2O)c(=O)n1 [cytarabine] | ≤ 0.3 | ≤ 0.3 | ≤ 0.3 | ≤ 0.3 | ≤ 0.3 | 1 | 1 | ≤ 0.3 | ≤ 0.3 | 1 (active)
9 | C[C@H]1COCCN1c1cc(C2(S(=O)(=O)C3CC3)CC2)nc(-c2ccc(NC(=S)NCCO)cc2)n1 | ≤ 0.3 | ≤ 0.3 | ≤ 0.3 | 1 | ≤ 0.3 | ≤ 0.3 | ≤ 0.3 | ≤ 0.3 | ≤ 0.3 | 1 (active)
10 | CC(=O)NCC(=O)N1[C@@H]2CC[C@H]1c1ccc(Nc3ncc(C(F)(F)F)c(NC4CCC4)n3)cc12 | ≤ 0.3 | ≤ 0.3 | ≤ 0.3 | ≤ 0.3 | ≤ 0.3 | ≤ 0.3 | ≤ 0.3 | ≤ 0.3 | ≤ 0.3 | 1 (active)
11 | Cc1cc(Nc2cc(N3CCN(C)CC3)nc(Sc3ccc(NC(=O)C4CC4)cc3)n2)[nH]n1 | ≤ 0.3 | ≤ 0.3 | ≤ 0.3 | ≤ 0.3 | ≤ 0.3 | ≤ 0.3 | ≤ 0.3 | ≤ 0.3 | ≤ 0.3 | 1 (active)
12 | CS(=O)(=O)c1cccc(CNc2nc(Nc3ccc4c(c3)CCC(=O)N4)ncc2C(F)(F)F)c1 | 1 | 1 | 1 | 1 | 1 | 3 | 3 | 1 | 3 | 1 (active)
13 | CC(C)(C)c1cnc(CSc2cnc(NC(=O)C3CCNCC3)s2)o1 | ≤ 0.3 | ≤ 0.3 | ≤ 0.3 | ≤ 0.3 | ≤ 0.3 | ≤ 0.3 | ≤ 0.3 | ≤ 0.3 | ≤ 0.3 | 1 (active)
14 | O=C1c2c(O)ccc(O)c2C(=O)c2c(NCCNCCO)ccc(NCCNCCO)c21 [mitoxantrone] | ≤ 0.3 | ≤ 0.3 | ≤ 0.3 | ≤ 0.3 | ≤ 0.3 | ≤ 0.3 | ≤ 0.3 | ≤ 0.3 | ≤ 0.3 | 1 (active)
15 | COc1ccc(S(=O)(=O)N(C(C)=O)c2ccccc2/C=C/c2cc[n+]([O-])cc2)cc1 | 3 | 3 | 3 | 3 | 1 | 3 | 3 | 3 | 1 | 1 (active)
16 | C=C1CN(Cc2ccc(C(=O)Nc3ccccc3N)cc2)C(=O)c2ccccc21 | ≤ 0.3 | ≤ 0.3 | 1 | 1 | ≤ 0.3 | ≤ 0.3 | ≤ 0.3 | ≤ 0.3 | 3 | 1 (active)
17 | COc1ccc2cc1Oc1ccc(cc1)C[C@H]1c3cc(c(OC)cc3CCN1C)Oc1c(OC)c(OC)cc3c1[C@H](C2)N(C)CC3 [Tetrandrine] | 1 | 3 | 1 | ≤ 0.3 | 1 | 1 | ≤ 0.3 | 3 | 1 | 1 (active)
18 | CC(C)(N)c1cc(C(=O)N[C@@H]2CCc3ccc(OC4=C5CCC(=O)N=C5NC=C4)cc3C2)cc(C(F)(F)F)c1 [ML 786 dihydrochloride] | ≤ 0.3 | ≤ 0.3 | ≤ 0.3 | ≤ 0.3 | 1 | 1 | 1 | 1 | 9 | 1 (active)
19 | O=C(NC(NC(=S)Nc1ccc(F)c([N+](=O)[O-])c1)C(Cl)(Cl)Cl)C(c1ccccc1)c1ccccc1 (stereo not given) | 9 | 9 | 9 | 9 | 9 | 9 | 9 | 9 | 9 | 1 (active)
